# Source: PubChem BioAssay (NCATS)
# Results filed as inconclusive are left out. Activity calls are given as the source filed them. Calls follow the shape of the dose curve; as a rule, active = well fitted curve in the direction sought with a large enough effect; inconclusive = small, poorly fitted or top-dose-only effect, or another doubt; inactive = no such curve, though single readings can be large; an effect the other way counts as inactive or inconclusive.
# Target: Cytochrome P450 2D6 (Homo sapiens) (UniProt P10635)
# Sequence (P10635 whole entry, looked up): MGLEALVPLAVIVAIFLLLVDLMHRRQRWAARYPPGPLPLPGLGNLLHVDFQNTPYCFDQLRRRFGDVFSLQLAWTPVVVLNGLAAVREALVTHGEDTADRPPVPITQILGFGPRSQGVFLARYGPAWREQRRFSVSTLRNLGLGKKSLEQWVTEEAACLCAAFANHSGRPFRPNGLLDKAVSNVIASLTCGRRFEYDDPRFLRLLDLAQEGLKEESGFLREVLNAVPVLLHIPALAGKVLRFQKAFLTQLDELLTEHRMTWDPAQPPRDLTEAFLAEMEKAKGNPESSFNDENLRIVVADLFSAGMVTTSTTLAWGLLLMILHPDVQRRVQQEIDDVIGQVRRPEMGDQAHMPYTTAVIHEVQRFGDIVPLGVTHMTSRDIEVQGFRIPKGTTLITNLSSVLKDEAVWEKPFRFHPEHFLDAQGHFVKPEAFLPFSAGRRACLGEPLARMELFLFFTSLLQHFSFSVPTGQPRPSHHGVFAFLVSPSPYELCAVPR
# Experiment: qHTS Assay for Inhibitors and Substrates of Cytochrome P450 2D6 (AID 891); also: nearly all actives have a fitted effect of over 60% in size; also: potency is read from the fitted curve at half-maximal effect;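 as to activity change, negative = inhibition: luciferin methyl ether substrate demethylated by CYP2D6 with NADPH regeneration; % is scaled to controls: 0 for no effect and ±100 for the full control effect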
# Details: recombinant CYP2D6, luciferin-ME EGE luminescence; series mostly up to 57.1 µM; activity change, negative = inhibition: at the top concentration
# Procedure, shortened: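 Luminescent read-out of luciferin formed by 5 nM human CYP2D6 demethylating 30 uM Luciferin-ME EGE (Km level) over 60 min at room temperature after NADPH regeneration addition. Data normalized to full inhibition by 1.43 uM quinidine.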
SMILES,"activity change, negative = inhibition",Potency
COc1c(-c2ccc(O)c(O)c2)oc2cc(O)cc(O)c2c1=O,6.35% (inactive),
COc1ccccc1CNc1ncnc2ccc(-c3cccnc3)cc12,,5.01 µM (active)
COc1cccc(-c2cncnc2NCc2ccc(OC)cc2OC)c1,,7.94 µM (active)

# Target: Cytochrome P450 2C19 (Homo sapiens) (UniProt P33261)
# Sequence (P33261 whole entry, looked up): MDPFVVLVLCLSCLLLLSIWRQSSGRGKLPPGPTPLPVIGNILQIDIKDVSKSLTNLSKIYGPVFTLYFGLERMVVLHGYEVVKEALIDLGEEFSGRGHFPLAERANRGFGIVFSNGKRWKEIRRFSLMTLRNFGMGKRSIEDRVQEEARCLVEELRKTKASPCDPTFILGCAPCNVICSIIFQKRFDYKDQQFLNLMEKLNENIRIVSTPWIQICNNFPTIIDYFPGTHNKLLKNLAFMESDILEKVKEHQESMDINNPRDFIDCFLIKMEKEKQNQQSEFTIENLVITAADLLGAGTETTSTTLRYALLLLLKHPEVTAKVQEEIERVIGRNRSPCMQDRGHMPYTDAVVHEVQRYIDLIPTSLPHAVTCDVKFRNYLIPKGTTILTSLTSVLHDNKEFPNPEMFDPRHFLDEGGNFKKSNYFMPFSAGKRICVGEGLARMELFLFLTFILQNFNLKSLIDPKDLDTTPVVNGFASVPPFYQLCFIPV
# Experiment: qHTS Assay for Inhibitors and Substrates of Cytochrome P450 2C19 (AID 899); also: nearly all actives have a fitted effect of over 60% in size; also: potency is read from the fitted curve at half-maximal effect; as to activity, negative = inhibition: % is scaled to controls: 0 for no effect and ±100 for the full control effect
# Details: recombinant CYP2C19, luciferin-H EGE luminescence; series mostly up to 57.1 µM; activity, negative = inhibition: at the top concentration
# Procedure, shortened: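 Signal comes from luciferase acting on luciferin released by CYP2C19-mediated hydroxylation of Luciferin-H EGE, 10uM (KM). Assay mix: 5nM enzyme, 50mM KPO4; 60 min at 37C with NADPH regeneration. Data normalized against 57uM ketoconazole.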
SMILES,"activity, negative = inhibition",Potency
COc1c(-c2ccc(O)c(O)c2)oc2cc(O)cc(O)c2c1=O,3.34% (inactive),
COc1cccc(-c2nc(Nc3ccncc3)c3ccccc3n2)c1,,3.16 µM (active)
COc1cccc(-c2cncnc2NCc2ccc(OC)cc2OC)c1,,1.26 µM (active)

# System: not listed separately
# Experiment: Confirmation and Secondary Assay for Modulators of Hemoglobin Beta Chain Splicing at IVS2 654 locus (AID 910);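 also: HeLa cells stably carrying EGFP split by mutant beta-globin IVS2-654 intron; % of control where 0% means no effect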
# Details: HeLa EGFP-654 splicing reporter, GFP fluorescence, 48 h; series mostly up to 38.3 µM; activation (splicing correction): at the top concentration
# Procedure, shortened: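 HeLa cells stably expressing EGFP interrupted by β-globin IVS2-654 intron, seeded overnight in Opti-MEM/2% FCS, then treated 2 days at 37 °C. Restored splicing read as total peak GFP intensity per well by laser scanning cytometry (488 nm excitation, 500–520 nm emission); 500 nM antisense PNA as control.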
SMILES,activation (splicing correction),Potency
CCOC(=O)c1c(C)cc(OC)cc1O,-4.47% [at 46.1 µM] (inactive),
CC(=O)Oc1ccc2c(c1C(C)C)CCC1C(C)(C)CCC[C@@]21C (some centres undefined),-4.37% [at 46.1 µM] (inactive),
NCC1OC(n2cnc3c(=O)[nH]c(N)nc32)C(O)C1O (centres undefined),0.849% (inactive),
CC(=O)OC1CC2C(C)(C)CCC(=O)[C@@]2(C)C2CC[C@@]3(C)C(c4ccoc4)OC(=O)C4OC43[C@]12C (some centres undefined),-2.22% [at 46.1 µM] (inactive),
C=CC(C1=CC(=O)C(OC)=CC1=O)c1ccccc1 (centres undefined),14.8% [at 46.1 µM] (inactive),
COc1ccc(-c2cc(=O)c3c(OC)c(OC)c(OC)c(OC)c3o2)cc1,-0.185% (inactive),
COc1ccccc1CNc1ncnc2ccc(-c3cccnc3)cc12,1.73% (inactive),
CC1(C)C(O)CC[C@]2(C)C1CC[C@@]1(C)C2C(=O)C=C2[C@@H]3C[C@@](C)(C(=O)O)CC[C@@]3(C)CCC21C (some centres undefined),5.17% [at 46.1 µM] (inactive),
COc1ccc2c(c1)OCc1c-2oc2cc(OC)ccc12,3.24% [at 46.1 µM] (inactive),
O=c1c(O)c(-c2ccc(O)c(O)c2)oc2c(OC3OC(CO)C(O)C(O)C3O)c(O)cc(O)c12 (centres undefined),6.13% [at 46.1 µM] (inactive),
CN(Cc1ccco1)c1nc(-c2cccc(C#N)c2)nc2ccccc12,0.374% (inactive),
CC1=CC2C(CC1=O)C(C)=CCC2C(C)C (centres undefined),0.991% (inactive),
COc1ccc2c(c1)OCC(Cc1ccc(OC)c(OC(C)=O)c1)C2=O (centres undefined),-7.43% [at 46.1 µM] (inactive),
CC(=O)OC1CCC23CC1(C)CCC2C(C)(C)CC3OC(C)=O (centres undefined),-1.96% (inactive),
C#C[C@]1(OC(C)=O)CCC2C3CCC4=CC(=O)CCC4C3CC[C@]21C (some centres undefined),-6.5% [at 46.1 µM] (inactive),
COC(=O)c1c(OC)cc2c(c1C)Oc1c(Cl)c(O)c(Cl)c(C)c1C(=O)O2,-7.81% [at 46.1 µM] (inactive),
CN(Cc1ccco1)c1nc(-c2ccccc2Cl)nc2ccccc12,2.3% (inactive),
O=C1CC[C@@]23/C=C/C(=O)NCCCCNCCCNC(=O)/C=C/c4ccc(c2c4)OC3C1 (some centres undefined),4.24% [at 46.1 µM] (inactive),
COc1ccc2c(c1)OC/C(=C/c1ccc(O)c(O)c1)C2=O,8.48% [at 46.1 µM] (inactive),
CC(=O)OC1CC[C@]2(C)C(CC(OC(C)=O)[C@@]3(C)C4=CC(=O)OC(c5ccoc5)[C@]4(C)CCC23)C1(C)C (some centres undefined),,inactive
COc1cccc(-c2nc(Nc3ccncc3)c3ccccc3n2)c1,-1.74% (inactive),
COc1cccc(-c2cncnc2NCc2ccc(OC)cc2OC)c1,-1.08% (inactive),
CC(=O)Oc1ccc2c(c1)CCC1C2CC[C@]2(C)C(OC(C)=O)CCC12 (some centres undefined),-8.53% [at 46.1 µM] (inactive),
COc1cc(-c2coc3cc(OCc4ccccc4)c(OC)c(O)c3c2=O)cc(O)c1OC,1.77% [at 46.1 µM] (inactive),
COc1cc(C/C=C/c2ccccc2)c(OC)cc1O,5.84% [at 46.1 µM] (inactive),
N[C@H](C(=O)O)C(O)C(O)C(O)CO (some centres undefined),-0.923% (inactive),

# System: not listed separately
# Experiment: Confirmation and Secondary Assay for Modulators of Hemoglobin Beta Chain Splicing at IVS2 705 locus (AID 930);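 also: HeLa cells stably expressing the EGFP-705 splicing reporter; GFP fluorescence per well restored by corrected splicing of the IVS2-705 intron in EGFP; % of control where 0% means no effect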
# Details: HeLa EGFP-705 splicing reporter, GFP fluorescence, 48 h; series mostly up to 38.3 µM; activation: at the top concentration
# Procedure, shortened: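 Secondary splice-site specificity test uses HeLa expressing CMV-driven EGFP interrupted by IVS2-705; cells were treated 2 days at 37C with 500 nM antisense PNA as positive control.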
SMILES,activation,outcome
COc1ccc(C(=O)O)c(O)c1OC,-0.494% (inactive),
CCOC(=O)c1c(C)cc(OC)cc1O,2.57% [at 46.1 µM] (inactive),
CC(=O)Oc1ccc2c(c1C(C)C)CCC1C(C)(C)CCC[C@@]21C (some centres undefined),2.43% [at 46.1 µM] (inactive),
COC(=O)CCCOc1ccc(Cl)cc1Cl,-0.1% (inactive),
NCC1OC(n2cnc3c(=O)[nH]c(N)nc32)C(O)C1O (centres undefined),1.4% (inactive),
CC(=O)OC1CC2C(C)(C)CCC(=O)[C@@]2(C)C2CC[C@@]3(C)C(c4ccoc4)OC(=O)C4OC43[C@]12C (some centres undefined),-0.349% [at 46.1 µM] (inactive),
C=CC(C1=CC(=O)C(OC)=CC1=O)c1ccccc1 (centres undefined),2.13% [at 46.1 µM] (inactive),
COc1ccc(-c2cc(=O)c3c(OC)c(OC)c(OC)c(OC)c3o2)cc1,-0.189% (inactive),
COc1ccccc1CNc1ncnc2ccc(-c3cccnc3)cc12,0.738% (inactive),
CC1(C)C(O)CC[C@]2(C)C1CC[C@@]1(C)C2C(=O)C=C2[C@@H]3C[C@@](C)(C(=O)O)CC[C@@]3(C)CCC21C (some centres undefined),-0.377% [at 46.1 µM] (inactive),
O=c1c(-c2ccccc2)coc2cc(O)cc(O)c12,-0.225% [at 46.1 µM] (inactive),
COC(=O)c1c(OC)cc2c(c1C)Oc1c(Cl)c(OC(C)=O)c(Cl)c(C)c1C(=O)O2,-0.708% (inactive),
COc1ccc2c(c1)OCc1c-2oc2cc(OC)ccc12,5.74% [at 46.1 µM] (inactive),
O=c1c(O)c(-c2ccc(O)c(O)c2)oc2c(OC3OC(CO)C(O)C(O)C3O)c(O)cc(O)c12 (centres undefined),0.267% [at 46.1 µM] (inactive),
CN(Cc1ccco1)c1nc(-c2cccc(C#N)c2)nc2ccccc12,0.865% (inactive),
CC1=CC2C(CC1=O)C(C)=CCC2C(C)C (centres undefined),0.225% (inactive),

SMILES,activation,outcome
CC1(C)C=CC(=O)[C@]2(C)C1CC(=O)[C@]1(C)C2CC[C@@]2(C)C(c3ccoc3)OC(=O)C3OC321 (some centres undefined),4.71% [at 46.1 µM] (inactive),
COc1ccc2c(c1)OCC(Cc1ccc(OC)c(OC(C)=O)c1)C2=O (centres undefined),1.7% [at 46.1 µM] (inactive),
CC(=O)OC1CCC23CC1(C)CCC2C(C)(C)CC3OC(C)=O (centres undefined),0.179% (inactive),
C#C[C@]1(OC(C)=O)CCC2C3CCC4=CC(=O)CCC4C3CC[C@]21C (some centres undefined),-0.957% [at 46.1 µM] (inactive),
COC(=O)c1c(OC)cc2c(c1C)Oc1c(Cl)c(O)c(Cl)c(C)c1C(=O)O2,0.674% [at 46.1 µM] (inactive),
CN(Cc1ccco1)c1nc(-c2ccccc2Cl)nc2ccccc12,-0.4% (inactive),
O=C1CC[C@@]23/C=C/C(=O)NCCCCNCCCNC(=O)/C=C/c4ccc(c2c4)OC3C1 (some centres undefined),4.43% [at 46.1 µM] (inactive),
O=C(O)c1cc(O)c2c(c1)C(=O)c1cc(O)cc(O)c1C2=O,0.69% (inactive),
COc1ccc2c(c1)OC/C(=C/c1ccc(O)c(O)c1)C2=O,2.13% [at 46.1 µM] (inactive),
CC(=O)OC1CC[C@]2(C)C(CC(OC(C)=O)[C@@]3(C)C4=CC(=O)OC(c5ccoc5)[C@]4(C)CCC23)C1(C)C (some centres undefined),,inactive
COc1cccc(-c2nc(Nc3ccncc3)c3ccccc3n2)c1,-0.211% (inactive),
COc1cccc(-c2cncnc2NCc2ccc(OC)cc2OC)c1,0.255% (inactive),
CC(=O)Oc1ccc2c(c1)CCC1C2CC[C@]2(C)C(OC(C)=O)CCC12 (some centres undefined),0.223% [at 46.1 µM] (inactive),
COc1cc(-c2coc3cc(OCc4ccccc4)c(OC)c(O)c3c2=O)cc(O)c1OC,1.01% [at 46.1 µM] (inactive),
COc1cc(C/C=C/c2ccccc2)c(OC)cc1O,0.562% [at 46.1 µM] (inactive),
N[C@H](C(=O)O)C(O)C(O)C(O)CO (some centres undefined),-0.312% (inactive),
